In the supplement of paper PMC7411054:

Tests used:
Experiment in all cases: phenotypically active (imaging signature differs from DMSO and reproducible) at any of 0.3-9 uM (binary (1 = active, 0 = inactive)); higher = active
Settings in all cases: treatment time: 24 h
A549-ACTB-RAB5A = system: A549-ACTB-RAB5A
Outline: (§1)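 The reporter lines, fifteen in total and built by gene editing in A549, HepG2 and WPMY1 cells, used BFP for segmentation alongside GFP and RFP/FusionRed markers. Each was treated at 0.3, 1, 3 or 9 µM for 24 h in four wells and then imaged live, with live-cell features normalised to solvent control wells. Deviation meant ≥3 of 4 wells beyond the 95th percentile of control Euclidean distances; reproducibility meant a median replicate Pearson correlation above the 95th percentile of non-replicates. Only conditions meeting both were scored as phenotypically active.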

A549-CANX-COX4 = system: A549-CANX-COX4
Outline: as §1

A549-GM130-SQSTM1 = system: A549-GM130-SQSTM1
Outline: as §1

A549-TP53BP1-CLTA = system: A549-TP53BP1-CLTA
Outline: as §1

A549-TUBA1B-RELA = system: A549-TUBA1B-RELA
Outline: as §1

HepG2-ACTB-RAB5A = system: HepG2-ACTB-RAB5A
Outline: as §1

HepG2-CANX-COX4 = system: HepG2-CANX-COX4
Outline: as §1

HepG2-GM130-SQSTM1 = system: HepG2-GM130-SQSTM1
Outline: as §1

HepG2-TP53BP1-CLTA = system: HepG2-TP53BP1-CLTA
Outline: as §1

HepG2-TUBA1B-RELA = system: HepG2-TUBA1B-RELA
Outline: as §1

WPMY1-ACTB-RAB5A = system: WPMY1-ACTB-RAB5A
Outline: as §1

WPMY1-CANX-COX4 = system: WPMY1-CANX-COX4
Outline: as §1

WPMY1-GM130-SQSTM1 = system: WPMY1-GM130-SQSTM1
Outline: as §1

WPMY1-TP53BP1-CLTA = system: WPMY1-TP53BP1-CLTA
Outline: as §1

WPMY1-TUBA1B-RELA = system: WPMY1-TUBA1B-RELA
Outline: as §1

Measured: phenotypically active

CC[N+](C)(C)c1cccc(O)c1 [edrophonium]
inactive: A549-ACTB-RAB5A 0 | A549-CANX-COX4 0 | A549-GM130-SQSTM1 0 | A549-TP53BP1-CLTA 0 | A549-TUBA1B-RELA 0 | HepG2-ACTB-RAB5A 0 | HepG2-CANX-COX4 0 | HepG2-GM130-SQSTM1 0 | HepG2-TP53BP1-CLTA 0 | HepG2-TUBA1B-RELA 0 | WPMY1-ACTB-RAB5A 0 | WPMY1-CANX-COX4 0 | WPMY1-GM130-SQSTM1 0 | WPMY1-TP53BP1-CLTA 0 | WPMY1-TUBA1B-RELA 0

CN(C)/N=N/c1[nH]cnc1C(N)=O [dacarbazine]
inactive: A549-ACTB-RAB5A 0 | A549-CANX-COX4 0 | A549-GM130-SQSTM1 0 | A549-TP53BP1-CLTA 0 | A549-TUBA1B-RELA 0 | HepG2-ACTB-RAB5A 0 | HepG2-CANX-COX4 0 | HepG2-GM130-SQSTM1 0 | HepG2-TP53BP1-CLTA 0 | HepG2-TUBA1B-RELA 0 | WPMY1-ACTB-RAB5A 0 | WPMY1-CANX-COX4 0 | WPMY1-GM130-SQSTM1 0 | WPMY1-TP53BP1-CLTA 0 | WPMY1-TUBA1B-RELA 0

C#C[C@]1(O)CC[C@H]2[C@@H]3CCc4cc(OC)ccc4[C@H]3CC[C@@]21C [mestranol]
inactive: A549-ACTB-RAB5A 0 | A549-CANX-COX4 0 | A549-GM130-SQSTM1 0 | A549-TP53BP1-CLTA 0 | A549-TUBA1B-RELA 0 | HepG2-ACTB-RAB5A 0 | HepG2-CANX-COX4 0 | HepG2-GM130-SQSTM1 0 | HepG2-TP53BP1-CLTA 0 | HepG2-TUBA1B-RELA 0 | WPMY1-ACTB-RAB5A 0 | WPMY1-CANX-COX4 0 | WPMY1-GM130-SQSTM1 0 | WPMY1-TP53BP1-CLTA 0 | WPMY1-TUBA1B-RELA 0

NCCC(=O)NCCc1c[nH]cn1 [Carcinine]
inactive: A549-ACTB-RAB5A 0 | A549-CANX-COX4 0 | A549-GM130-SQSTM1 0 | A549-TP53BP1-CLTA 0 | A549-TUBA1B-RELA 0 | HepG2-ACTB-RAB5A 0 | HepG2-CANX-COX4 0 | HepG2-GM130-SQSTM1 0 | HepG2-TP53BP1-CLTA 0 | HepG2-TUBA1B-RELA 0 | WPMY1-ACTB-RAB5A 0 | WPMY1-CANX-COX4 0 | WPMY1-GM130-SQSTM1 0 | WPMY1-TP53BP1-CLTA 0 | WPMY1-TUBA1B-RELA 0

CC(C(=O)O)c1ccc(C(=O)c2cccs2)cc1 (stereo not given) [suprofen]
inactive: A549-ACTB-RAB5A 0 | A549-CANX-COX4 0 | A549-GM130-SQSTM1 0 | A549-TP53BP1-CLTA 0 | A549-TUBA1B-RELA 0 | HepG2-ACTB-RAB5A 0 | HepG2-CANX-COX4 0 | HepG2-GM130-SQSTM1 0 | HepG2-TP53BP1-CLTA 0 | HepG2-TUBA1B-RELA 0 | WPMY1-ACTB-RAB5A 0 | WPMY1-CANX-COX4 0 | WPMY1-GM130-SQSTM1 0 | WPMY1-TP53BP1-CLTA 0 | WPMY1-TUBA1B-RELA 0

COc1cc(C=O)c([N+](=O)[O-])cc1OC
inactive: A549-ACTB-RAB5A 0 | A549-CANX-COX4 0 | A549-GM130-SQSTM1 0 | A549-TP53BP1-CLTA 0 | A549-TUBA1B-RELA 0 | HepG2-ACTB-RAB5A 0 | HepG2-CANX-COX4 0 | HepG2-GM130-SQSTM1 0 | HepG2-TP53BP1-CLTA 0 | HepG2-TUBA1B-RELA 0 | WPMY1-ACTB-RAB5A 0 | WPMY1-CANX-COX4 0 | WPMY1-GM130-SQSTM1 0 | WPMY1-TP53BP1-CLTA 0 | WPMY1-TUBA1B-RELA 0

CCN(CC)CCNC(=O)c1cc(Cl)c(N)cc1OC [metoclopramide]
inactive: A549-ACTB-RAB5A 0 | A549-CANX-COX4 0 | A549-GM130-SQSTM1 0 | A549-TP53BP1-CLTA 0 | A549-TUBA1B-RELA 0 | HepG2-ACTB-RAB5A 0 | HepG2-CANX-COX4 0 | HepG2-GM130-SQSTM1 0 | HepG2-TP53BP1-CLTA 0 | HepG2-TUBA1B-RELA 0 | WPMY1-ACTB-RAB5A 0 | WPMY1-CANX-COX4 0 | WPMY1-GM130-SQSTM1 0 | WPMY1-TP53BP1-CLTA 0 | WPMY1-TUBA1B-RELA 0

O=C(O)CCN(O)C(=O)CCCCCCCCC1CC1
inactive: A549-ACTB-RAB5A 0 | A549-CANX-COX4 0 | A549-GM130-SQSTM1 0 | A549-TP53BP1-CLTA 0 | A549-TUBA1B-RELA 0 | HepG2-ACTB-RAB5A 0 | HepG2-CANX-COX4 0 | HepG2-GM130-SQSTM1 0 | HepG2-TP53BP1-CLTA 0 | HepG2-TUBA1B-RELA 0 | WPMY1-ACTB-RAB5A 0 | WPMY1-CANX-COX4 0 | WPMY1-GM130-SQSTM1 0 | WPMY1-TP53BP1-CLTA 0 | WPMY1-TUBA1B-RELA 0

CC1=CC(=O)CC(C)(C)C1(O)/C=C/C(C)=C\C(=O)O (mixture of isomers) [(+/-)-2-cis-4-trans-Abscisic acid]
inactive: A549-ACTB-RAB5A 0 | A549-CANX-COX4 0 | A549-GM130-SQSTM1 0 | A549-TP53BP1-CLTA 0 | A549-TUBA1B-RELA 0 | HepG2-ACTB-RAB5A 0 | HepG2-CANX-COX4 0 | HepG2-GM130-SQSTM1 0 | HepG2-TP53BP1-CLTA 0 | HepG2-TUBA1B-RELA 0 | WPMY1-ACTB-RAB5A 0 | WPMY1-CANX-COX4 0 | WPMY1-GM130-SQSTM1 0 | WPMY1-TP53BP1-CLTA 0 | WPMY1-TUBA1B-RELA 0

CCC(CC)(NC(=O)C(C)C)C(=O)N[C@@H](CCCNC(=N)N)C(=O)NC1(C(=O)NC(c2ccc(F)cc2)c2ccc(F)cc2)CCCC1
inactive: A549-ACTB-RAB5A 0 | A549-CANX-COX4 0 | A549-GM130-SQSTM1 0 | A549-TP53BP1-CLTA 0 | A549-TUBA1B-RELA 0 | HepG2-ACTB-RAB5A 0 | HepG2-CANX-COX4 0 | HepG2-GM130-SQSTM1 0 | HepG2-TP53BP1-CLTA 0 | HepG2-TUBA1B-RELA 0 | WPMY1-ACTB-RAB5A 0 | WPMY1-CANX-COX4 0 | WPMY1-GM130-SQSTM1 0 | WPMY1-TP53BP1-CLTA 0 | WPMY1-TUBA1B-RELA 0

CC(C)C1=CC2=CCC3[C@](C)(CCC[C@]3(C)C(=O)O)C2CC1 (stereo not given in full) [Abietic Acid]
inactive: A549-ACTB-RAB5A 0 | A549-CANX-COX4 0 | A549-GM130-SQSTM1 0 | A549-TP53BP1-CLTA 0 | A549-TUBA1B-RELA 0 | HepG2-ACTB-RAB5A 0 | HepG2-CANX-COX4 0 | HepG2-GM130-SQSTM1 0 | HepG2-TP53BP1-CLTA 0 | HepG2-TUBA1B-RELA 0 | WPMY1-ACTB-RAB5A 0 | WPMY1-CANX-COX4 0 | WPMY1-GM130-SQSTM1 0 | WPMY1-TP53BP1-CLTA 0 | WPMY1-TUBA1B-RELA 0
